Hits are enriched below; roughly 1.6% of the tested compounds scored in any of these assays.
MLLE-PAM2 inh = blocks PAM2 peptide binding to the PABP1 MLLE domain | P11940 | inhibition, % at 20 µM | AID 588489 | GST-MLLE / FITC-PAM2 fluorescence polarization | 360,000 tested, 0.36% active; in the data active means inhibition above about 35%, passing the limit was not always enough
eIF4E 4G PPI = eIF4E/eIF4G interaction inhibition in translation initiation. P63073+Q04637. TR-FRET eIF4E-eIF4GI(517-606) binding, 2 h. inhibition, % at 21.7 µM. 220,000 tested, 0.37% active;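 active means inhibition above about 30%, limit read from the data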
eIF4H FP inh = inhibitors of RNA binding by human eIF4H. eIF4H fluorescence polarization binding assay. 290,000 tested, 0.94% active. inhibition, % at 35 µM. Q15056. AID 2012;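 further: calls also rest on retests at 20 µM and on dose response follow-up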
PABP polyA inh = blocks human PABP binding to poly(A) RNA; 290,000 tested, 1% active; calls only at 35 µM; fluorescence polarization;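 further: calls also rest on retests at 20 µM and on dose response follow-up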
PERK inh = blocks human PERK kinase; inhibition, % at 5.6 µM; Q9NZJ5; AID 1416; 220,000 tested, 0.17% active; CHO PERK-DD fusion, SEAP luminescence translation reporter;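 active means inhibition above the mean inhibition of all tested compounds plus 3 SD, set separately per screening campaign, cut at about 2.9% in these data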;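 further: PERK kinase domain activated by AP20187 dimerizer at 100 nM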
Each line names hits and unclear results; the compound was inactive in the other large screens; [ ] = dose if it differs, or a comment. Unless noted, how the calls were made is not given here.

Cc1ccc2nc3sc(C(=O)Nc4c(C)[nH]c(=O)[nH]c4=O)c(N)c3cc2c1	none
Cc1csc2c(=O)sc(NC(=O)c3ccc(F)cc3)nc12	PERK inh 5.2
COc1cccc(C(=O)NN2C(=S)N(c3ccccc3)C(=O)C2CC(N)=O)c1 (centres undefined)	none
O=C(O)Cc1n[nH]c(=O)c2ccccc12	eIF4H FP inh 1.1
CCCOc1cccc(C(=O)NC(=S)Nc2ccccc2)c1	none
CCc1cc(C(=O)c2ccccc2OC)c(N)s1	MLLE-PAM2 inh 37.4
COc1ccc(OC)c(-c2cc(C(=O)N/N=C(\C)c3cccnc3)c3ccccc3n2)c1	none (no result: eIF4E 4G PPI, PERK inh)
C=CCNC(=O)C(C#N)c1nc2ccccc2nc1N1CCN(Cc2ccccc2)CC1 (centres undefined)	none
Cc1c(C(=O)N2CCOCC2)sc(NC(=O)Cc2ccccc2)c1C#N	none
CCOC(=O)c1c(-c2cccc([N+](=O)[O-])c2)csc1NC(=O)CCCOc1ccccc1OC	none
COC(=O)/C=C/C(=O)N1CCN(c2ccccc2)CC1	none
Cc1cc(C)c2c(c1)C1C=CCC1C(c1ccc(S(=O)(=O)N3CCOCC3)cc1)N2 (centres undefined)	none
CCOC(=O)N1CCC(NC(=O)c2ccc3c(c2)N(CC)CCS3)CC1	MLLE-PAM2 inh 38 (no result: eIF4E 4G PPI, eIF4H FP inh, PABP polyA inh)
COc1cccc2c1C(=O)c1c(O)c3c(c(O)c1C2=O)C[C@@](O)(C(=O)CO)C[C@@H]3OC1CC(N)C(O)C(C)O1 (some centres undefined)	none (no result: eIF4E 4G PPI, eIF4H FP inh, PABP polyA inh, PERK inh)
O=C(CCS(=O)(=O)c1ccc(Br)cc1)NC1CCCCCC1	eIF4H FP inh 64 (no result: eIF4E 4G PPI, PERK inh)
O=C1C(Nc2ccccc2)=C(N2CCCCC2)C(=O)c2ccccc21	none
CC(CN1CCCCC1)C(=O)NNC(=O)C12CC3CC(CC(C3)C1)C2 (centres undefined)	none
CCC(Oc1ccccc1)C(=O)O/N=C(\N)c1ccc(OC)c(OC)c1 (centres undefined)	eIF4H FP inh active, PABP polyA inh active
COc1cccc2cc(C(=O)Nc3ccccc3Cl)/c(=N/NS(=O)(=O)c3ccccc3)oc12	none (no result: eIF4E 4G PPI, PERK inh)
Cc1cc(C(=O)CSc2nnc(-c3ccccc3)n2C)c(C)n1C	none
CCN(CC)c1ccc(NC(=O)CCCOc2cccc(C)c2)cc1	eIF4E 4G PPI 34
COC(=O)CCSC(=S)N1CCOCC1	none
Cc1cc(C)cc(C(=O)NCC(=O)OCC(=O)N2c3ccccc3NC(=O)C2(C)C)c1	eIF4H FP inh 76, PABP polyA inh active
C[c-]1[c-](C)[c-](C)[c-](C)[c-]1C.[Fe].c1cc2nccc(N3CCCC3)[c-]2c1 (centres undefined)	MLLE-PAM2 inh 64, eIF4H FP inh 104, PABP polyA inh active (no result: PERK inh)
COc1cc(-c2nnc(SCc3cc(=O)oc4cc(O)c(O)cc34)o2)cc(OC)c1OC	eIF4H FP inh 92, PABP polyA inh active
O=C(Cc1ccccc1)Nc1ccccc1C(=O)NCC1CCCO1 (centres undefined)	none (no result: eIF4E 4G PPI, PERK inh)
O=C(COc1ncnc2sccc12)N1CCN(C(=O)c2ccco2)CC1	PABP polyA inh active
COc1ccccc1CNC(=O)CCC1N=C2c3ccccc3N=C(SCC(=O)NCC3CCCO3)N2C1=O (centres undefined)	none (no result: eIF4E 4G PPI, PERK inh)
COc1ccc([C@H]2CC(=O)C=C(/C=C/c3ccccc3)C2)cc1OC	none (no result: eIF4E 4G PPI, eIF4H FP inh, PABP polyA inh, PERK inh)
O=C(OCc1cc(=O)n2c(n1)sc1ccccc12)c1cccc(O)c1	none
O=C(NCc1ccc(F)cc1)C1CCN(S(=O)(=O)c2cccc3nonc23)CC1	none (no result: eIF4E 4G PPI, PERK inh)
CC1=CC(=C2N=C(c3ccccc3)OC2=O)C=C(C)O1	eIF4H FP inh inconclusive, PABP polyA inh inconclusive, PERK inh 2.9 (no result: eIF4E 4G PPI)
O=C(O)CCc1ccc(-c2cccs2)n1CCc1ccccc1	none
CCOc1ccc(CNc2ccc(S(N)(=O)=O)cc2)cc1	PERK inh 3.3
Cc1ccc(/C=c2\sc3nc(-c4ccco4)nn3c2=O)o1	eIF4H FP inh 90.5, PABP polyA inh active
COCCN1CN(S(=O)(=O)c2ccccc2)c2nc3ccccc3nc21	MLLE-PAM2 inh 37
CCOC(=O)N1CCN(C(=O)CSCc2nc(-c3ccccc3F)oc2C)CC1	MLLE-PAM2 inh 45
CSc1nc2oc3c(c2c2nncn12)CC(C)(C)SC3	MLLE-PAM2 inh 45
Cc1ccc(NC(=O)CSc2nc3sc(C)cc3c(=O)n2C)cc1	none (no result: eIF4E 4G PPI, PERK inh)
O=S(=O)(c1ccc(F)cc1)N1CN(Cc2ccco2)c2nc3ccccc3nc21	eIF4H FP inh 122, PABP polyA inh active
O=C(Nc1nnc(C2CC2)s1)C1CC(=O)N(c2ccc3c(c2)OCCO3)C1 (centres undefined)	eIF4H FP inh 96, PABP polyA inh active
CCCCNC(=O)C1(C)CCCCN1C(=O)c1ccc(C)c(F)c1 (centres undefined)	none (no result: eIF4E 4G PPI, eIF4H FP inh, PABP polyA inh, PERK inh)
Cc1ccc(NC(=O)CSCC(=O)N2CCN(c3cccc(C(F)(F)F)c3)CC2)cc1	none (no result: eIF4E 4G PPI, eIF4H FP inh, PABP polyA inh, PERK inh)
O=C(c1ccco1)[C@@H]1[C@@H]2C(=O)N(c3ccc(F)cc3)C(=O)[C@@H]2C2c3ccccc3C=CN21 (some centres undefined)	PABP polyA inh active, PERK inh 3.0 (no result: MLLE-PAM2 inh)
CCCN1CC(O)=C(C#N)C1=O	none
CC(C(=O)O)N1C(=O)/C(=C/C=C/c2ccco2)SC1=S (centres undefined)	eIF4H FP inh 89, PABP polyA inh active (no result: eIF4E 4G PPI)
O=C(N/N=C/c1ccc(F)cc1)c1cc(-c2ccco2)nc2ccccc12	eIF4H FP inh 89.8, PABP polyA inh active
COc1ccc(OCc2cc(C(=O)O)c(C)o2)cc1	eIF4H FP inh inconclusive, PABP polyA inh active (no result: MLLE-PAM2 inh)
COc1ccc(NC(=O)C(c2ccc(OC)cc2)N(C)C(=O)Cc2cccs2)cc1 (centres undefined)	none
CC(=O)Oc1ccc(-c2cccc(C(=O)O)c2)cc1	none
COC(=O)C1=C(C)N(c2ccc(C)c(C)c2)/C(=C/c2ccco2)C1=O	eIF4H FP inh 18
CCOc1ccc(NC(=O)CCC(=O)NNC(=O)COc2ccc(C)cc2Br)cc1	none (no result: eIF4E 4G PPI, PERK inh)
N#CCN1CCN(CC(=O)c2ccc(Br)cc2)CC1	none
Cc1ccc(C)c(S(=O)(=O)Nc2ccc3oc(C)c(C(=O)O)c3c2)c1	eIF4H FP inh 87, PABP polyA inh active (no result: eIF4E 4G PPI, PERK inh)
O=c1c2c([N+](=O)[O-])cc([N+](=O)[O-])cc2nc2ccccn12	eIF4H FP inh 81.7, PABP polyA inh active (no result: eIF4E 4G PPI, PERK inh)
CCOC(=O)c1c(-c2ccc(-c3ccccc3)cc2)csc1NC(=O)C1C2CCC(O2)C1C(=O)O (centres undefined)	eIF4H FP inh inconclusive
C[C@@H]1CN([C@H](C)CO)C(=O)CCCn2nncc2CO[C@H]1CN(C)C(=O)c1ccncc1	none (no result: eIF4E 4G PPI, eIF4H FP inh, PABP polyA inh, PERK inh)
CC(=O)c1ccc2c(c1)C1C=CCC1C(c1cc3c(cc1Br)OCO3)N2 (centres undefined)	none (no result: eIF4E 4G PPI, eIF4H FP inh, PABP polyA inh, PERK inh)
NC(=O)N1c2ccccc2C=Cc2ccccc21	none
Cc1ccc(SCc2cc(=O)[nH]c(/N=C(\N)Nc3ccc(C)c(C)c3)n2)cc1	eIF4E 4G PPI 49[fluorescence artefact?]
CCOc1ccccc1C(=O)N1CCN=C1SCc1cccnc1	MLLE-PAM2 inh 40
COc1ccc(CP(=O)(c2ccccc2)c2ccccc2)cc1	none (no result: eIF4E 4G PPI, PERK inh)
CS(=O)CC(O)(c1ccc(F)cc1)C1CC1 (centres undefined)	none (no result: eIF4E 4G PPI, eIF4H FP inh, PABP polyA inh, PERK inh)

Screening results deposited in PubChem by several laboratories.
